From the supplement of paper PMC11383364
± gives the standard deviation of the averaged measurements.

System: SUM149
Experiment: percent difference in area under dose-response curve of relative cell number, RPMI vs HPLM; higher = drug relatively more effective in HPLM than RPMI (negative = less effective in HPLM)
Settings: treatment time: 72 h; dose range: 10-point, 1 nM to 20 µM; media compared: RPMI vs HPLM
Protocol: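 SUM149 triple-negative breast cancer cells, 500 cells/well in 384-well plates, were grown in RPMI or human plasma-like medium (HPLM) with 5% dialyzed FBS. They were pin-transferred with an anticancer plus metabolic-inhibitor library in 10-point dose series (20 µM to 1 nM). After 72 h, cells were fixed, stained with bisbenzimide and counted by Acumen plate cytometry. The AUC of relative survival vs dose was computed per medium, and the percent difference in AUC between RPMI and HPLM is reported.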

Compound	percent difference in area under dose-response curve [%]
O=C(c1cc(Cc2n[nH]c(=O)c3ccccc23)ccc1F)N1CCN(C(=O)C2CC2)CC1 [Olaparib]	-24.4 ± 6.6
CN1CC[C@H](c2c(O)cc(O)c3c(=O)cc(-c4ccccc4Cl)oc23)[C@H](O)C1 [Flavopiridol]	-2.56
Cc1cc2c(C(=O)NC[C@H](C)c3ccccc3)c(O)c(O)cc2c(O)c1-c1c(C)cc2c(C(=O)NC[C@H](C)c3ccccc3)c(O)c(O)cc2c1O [Sabutoclax]	-9.94
Nc1ccccc1NC(=O)c1ccc(CNc2nccc(-c3cccnc3)n2)cc1 [Mocetinostat]	0.546
Oc1cccc(-c2nc(N3CCOCC3)c3oc4ncccc4c3n2)c1	3.18
COc1cccc2c1C(=O)c1c(O)c3c(c(O)c1C2=O)C[C@@](O)(C(C)=O)C[C@@H]3O[C@H]1C[C@H](N)[C@H](O)[C@H](C)O1 [Daunorubicin_HCl]	-26.8
O=C(O)C(=O)O.[NH-][C@@H]1CCCC[C@H]1[NH-].[Pt+2] [Oxaliplatin]	-2.44
CCOc1cc(N2CCC(O)CC2)ccc1Nc1ncc2c(n1)N(C)c1ccccc1C(=O)N2C	-8.79
Cc1cnc(-c2cnc(NCCNc3ccc(C#N)cn3)nc2-c2ccc(Cl)cc2Cl)[nH]1	7.14
COc1cc(Nc2c(C#N)cnc3cc(OCCCN4CCN(C)CC4)c(OC)cc23)c(Cl)cc1Cl [Bosutinib]	7.19
Nc1nc(F)nc2c1ncn2[C@@H]1O[C@H](CO)[C@@H](O)[C@@H]1O [Fludarabine]	-2.56 ± 3.2
CC(=O)N1CCN(c2ccc(OCC3COC(Cn4ccnc4)(c4ccc(Cl)cc4Cl)O3)cc2)CC1 (stereo not given) [Ketoconazole]	-8.22
C#Cc1cccc(Nc2ncnc3cc(OC)c(OCCCCCCC(=O)NO)cc23)c1	8.57
C=CCn1c(=O)c2cnc(Nc3ccc(N4CCN(C)CC4)cc3)nc2n1-c1cccc(C(C)(C)O)n1	0.0373
CC(C)n1nc(-c2ccc3oc(N)nc3c2)c2c(N)ncnc21	0.531
Cn1cnc2c(F)c(Nc3ccc(Br)cc3Cl)c(C(=O)NOCCO)cc21	-3.35
Cn1cc(C2=C(c3ccc(Cl)cc3Cl)C(=O)NC2=O)c2ccccc21	-0.391
CC(=O)[C@]1(O)Cc2c(O)c3c(c(O)c2[C@@H](O[C@H]2C[C@H](N)[C@H](O)[C@H](C)O2)C1)C(=O)c1ccccc1C3=O [Idarubicin_HCl]	-49.3
CC(=O)Nc1cccc(-n2c(=O)n(C3CC3)c(=O)c3c(Nc4ccc(I)cc4F)n(C)c(=O)c(C)c32)c1	-18.1
COC(=O)Nc1nc2cc(C(=O)c3cccs3)ccc2[nH]1 [Nocodazole]	-17.2

Compound	percent difference in area under dose-response curve [%]
NC(=O)Nc1cc(-c2cccc(F)c2)sc1C(=O)N[C@H]1CCCNC1	-2.68
CN(C)Cc1c(C(=O)NCCOc2ccc(C(=O)NO)cc2)oc2ccccc12	0.731
Cc1ccc(C(=O)N(CCCN)[C@@H](c2nc3cc(Cl)ccc3c(=O)n2Cc2ccccc2)C(C)C)cc1 [Ispinesib]	-43.4
Nc1ccc(C(=O)Nc2cccc(-c3nc(N4CCOCC4)c4oc5ncccc5c4n3)c2)cn1	7.67
CCCCC[C@H](CC(=O)NO)C(=O)N[C@H](C(=O)N1CCC[C@H]1CO)C(C)C [Actinonin]	1.68
CN(NC(=O)CC(=O)NN(C)C(=S)c1ccccc1)C(=S)c1ccccc1 [Elesclomol]	-21.3 ± 1.7
CCN(CC)C(=S)SSC(=S)N(CC)CC [Disulfiram]	-27.1 ± 6.8
Cc1cc([N+](=O)[O-])ccc1NS(=O)(=O)c1cc(Cl)ccc1Cl	11.9
CCC1=C[C@@H]2CN(C1)Cc1c([nH]c3ccccc13)[C@@](C(=O)OC)(c1cc3c(cc1OC)N(C)[C@H]1[C@@](O)(C(=O)OC)[C@H](OC(C)=O)[C@]4(CC)C=CCN5CC[C@]31[C@@H]54)C2 [Vinorelbine_Tartrate]	-41
Cc1ccc(C)c(Oc2ccncc2C(=O)N2CCN(C3CC3)c3ccccc32)c1	-4.99
S=c1[nH]cnc2nc[nH]c12 [Mercaptopurine]	-43.4
CC(=O)O[C@]1(C(C)=O)CC[C@H]2[C@@H]3C[C@H](C)C4=CC(=O)CC[C@]4(C)[C@H]3CC[C@@]21C [Medroxyprogesterone_acetate]	0.646
C[C@H]1[C@H](OC(=O)CCC(=O)O)O[C@@H]2O[C@@]3(C)CC[C@H]4[C@H](C)CC[C@@H]1[C@@]24OO3 [Artesunate]	-1.87
c1ccc(Cn2nnc3c(Sc4nc5ccccc5o4)ncnc32)cc1	0.823
COc1cc2nccc(Oc3ccc(NC(=O)C4(C(=O)Nc5ccc(F)cc5)CC4)cc3)c2cc1OC [Cabozantinib_malate]	13.2
CN(C)CCOc1ccc(/C(=C(/CCCl)c2ccccc2)c2ccccc2)cc1 [Toremifene_Citrate]	2.31
COc1cc2c(Oc3ccc4[nH]c(C)cc4c3F)ncnc2cc1OCCCN1CCCC1 [Cediranib]	1
COc1c(C)cnc(Cn2cnc3c(Cl)nc(N)nc32)c1C	-26.2
Cc1cc(/C=C/c2ccc3cc(N(C)C)ccc3[n+]2C)c(C)n1-c1ccccc1 [Pyrvinium_pamoate]	-34.5
COC1=CC(c2cc3ccccc3[nH]2)=N/C1=C\c1[nH]c(C)cc1C [Obatoclax_mesylate]	-8.47
